# Screens from PubChem.
# Rows were chosen to be rich in hits. Some 1.7% of all compounds tested hit in one or more screens of this group.
# ZTA counter – counter-screen for EBNA-1 inhibitors: inhibitors of Epstein-Barr virus ZTA; ZTA-DNA binding, fluorescence polarization; inhibition, % at 11 µM; actives 0.15% (n = 320,000); in the data active = inhibition above about 33%
# LYPLA2 inh – LYPLA2 inhibitors, primary screen, counter-screen for PME1 inhibitor project, biochemical, fluorescence polarization, FP-Rh probe ABPP | Acyl-protein thioesterase 2 (Homo sapiens), O95372 | recombinant LYPLA2 | inhibition, % at 5.9 µM | actives 0.38% (n = 320,000) | AID 2177, 2009;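 active = inhibition above the screen-wide mean plus 3 SD, limit set per campaign, cut at about 26% in these data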;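 also: 0% = LYPLA2 with DMSO and 100% = wells lacking LYPLA2 enzyme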
# LYPLA1 counter – LYPLA1 inhibitors, primary screen, counter-screen for PME1 inhibitor project, biochemical, fluorescence polarization, FP-Rh probe ABPP; recombinant LYPLA1; actives 0.16% (n = 320,000); AID 2174, 2009; Acyl-protein thioesterase 1 (Homo sapiens), O75608; inhibition, % at 5.9 µM;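 active = inhibition above the mean of all tested compounds plus 3 SD, set per campaign, cut at about 14% in these data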;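 also: inhibitors block serine hydrolase probe labeling of LYPLA1 so polarization falls; 0% = enzyme with DMSO and 100% = wells lacking LYPLA1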
# Target sequence (O75608 whole entry, looked up): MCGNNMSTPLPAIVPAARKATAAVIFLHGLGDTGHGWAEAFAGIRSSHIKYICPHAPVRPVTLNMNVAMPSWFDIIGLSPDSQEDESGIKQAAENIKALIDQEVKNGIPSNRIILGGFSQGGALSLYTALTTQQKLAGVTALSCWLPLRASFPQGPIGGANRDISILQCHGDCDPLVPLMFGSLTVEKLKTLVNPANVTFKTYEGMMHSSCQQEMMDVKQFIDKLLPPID
# EBNA-1 inh – EBNA-1 DNA-binding inhibitors, primary screen, biochemical, fluorescence polarization; inhibition, % at 14.8 µM; actives 0.34% (n = 300,000); in the data active = inhibition above about 28%
# PAD4 inh – human PAD4 inhibitors, primary screen, biochemical, fluorescence polarization, 1536-well format. Protein-arginine deiminase type-4 (Homo sapiens), Q9UM07. recombinant PAD4, RCA probe fluorescence polarization. inhibition, % at 6.36 µM. actives 0.41% (n = 330,000);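 active = percent inhibition above a cutoff equal to the mean of all tested compounds plus 3 SD, cut at about 15% in these data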;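 also: 0% = PAD4 with RCA probe and DMSO and 100% = probe without PAD4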
# GSTO1 inh – inhibitors of recombinant GSTO1, primary screen, counter-screen for RBBP9 inhibitor project, biochemical, fluorescence polarization. activity-based probe fluorescence polarization. Glutathione S-transferase omega-1 (Homo sapiens), P78417. inhibition, % at 5.96 µM. actives 1.1% (n = 300,000);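 active = inhibition above the campaign mean inhibition plus 3 SD, cut at about 35% in these data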;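 also: 0% = GSTO1-1 with DMSO and 100% = wells lacking GSTO1-1 enzyme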
# LYPLA1 confirm – LYPLA1 inhibitors, retest, confirmation, counter-screen for PME1 inhibitor project, biochemical, fluorescence polarization, FP-Rh probe ABPP; shares compounds with LYPLA1 counter; recombinant LYPLA1; inhibition, % at 5.9 µM; actives 69% (n = 480);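 active = mean inhibition across replicates above the hit cutoff set in the primary screen, cut at about 15% in these data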;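 also: loss of FP-Rh probe labeling of LYPLA1 seen as lower polarization; 0% = LYPLA1 with DMSO and 100% = wells lacking LYPLA1 enzyme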
# Starred values were filed as active, the others as inactive; . = not tested or not shown.
SMILES,ZTA counter,LYPLA2 inh,LYPLA1 counter,EBNA-1 inh,PAD4 inh,GSTO1 inh,LYPLA1 confirm
COc1ccc(/C=C2/C(=O)N(c3c(F)c(F)c(F)c(F)c3F)N=C2C)cc1,-19,5,2,-19,-9,-6,.
Cc1ccc(C(=O)NCC(=O)OCC(=O)c2ccc3c(c2)OCCO3)cc1C,-13,-5,2,-4,0,-6,.
CCCCNCc1ccc(OCc2ccc(Cl)nc2)c(OC)c1,-11,10,15*,4,-2,7,3
COC(=O)C(=C/C=C/N1CCOCC1)C(=O)OC,-6,14,15*,-9,-1,0,-1
CCc1cccc2c1NC1(CCCC1)CC2C (stereo not drawn),4,-4,-5,-2,2,8,.
COc1ccc(C(C(=O)NC2CCCCC2)N(C(=O)c2ccco2)c2ccccc2C(C)=O)cc1OC (stereo not drawn),3,4,0,-12,-1,-2,.
CCCCc1ccc(NC(=S)Nc2ccc(Nc3ccc(OC)cc3)cc2)cc1,-22,-1,-2,-5,3,3,.
Cc1ccc(O)c(NC(=O)C2CCCN2C(=O)OCc2ccccc2)c1 (stereo not drawn),-12,-2,-1,-6,-1,3,.
CCOc1cccc(C(c2c(C)n(C)n(-c3ccccc3)c2=O)c2c(C)n(C)n(-c3ccccc3)c2=O)c1OC,0,-2,-4,-1,-5,-6,.
CC1CC(=O)Nc2ccccc2S1(=O)=O (stereo not drawn),0,11,18*,1,1,1,5
CCOC(=O)c1cccc(NC(=O)c2ccc3c(c2)C(=O)N(CC2CCCO2)C3=O)c1 (stereo not drawn),-5,3,28*,-9,-1,3,31*
Cc1nc2c(C(=O)NCCc3ccccc3Cl)c[nH]n2c(=O)c1Cl,12,13,18*,8,0,4,16*
CC(=O)Nc1cccc(C(=O)Nc2ccccc2C(=O)O)c1,-12,-2,4,1,0,7,.
CCc1ccc(N2CC(C(=O)N3CCN(c4ccccn4)CC3)CC2=O)cc1 (stereo not drawn),-17,7,5,-16,-6,3,.
Cc1ccc(N2C(=O)c3ccccc3C2C(=O)c2ccc(O)cc2O)cc1 (stereo not drawn),-9,3,-2,-4,3,-1,.
COc1ccc([N+](=O)[O-])cc1NC(=O)C(C)N1CCN(C(=O)c2ccco2)CC1 (stereo not drawn),1,-2,16*,-13,-4,-6,22*
Cn1cccc1Cc1nnc(SCC(=O)NCC2CCCO2)n1C (stereo not drawn),-15,1,-2,5,1,10,.
N#C/C(=C\c1ccc(O)c(O)c1)C(=O)c1ccc(O)c(O)c1,1,5,0,2,0,34,.
CN1CN(C)C(c2ccncc2)=C1c1ccncc1,-15,-2,0,-6,5,4,.
COc1ccccc1C(=O)Nc1ccc2c(c1)nc1n2CCN(Cc2ccccc2)C1,-4,11,28*,-9,-3,-9,4
CN(CCCC1CCCC1)C(=O)c1cc(COc2ccc(F)c(F)c2)on1,3,12,16*,-4,5,0,28*
Cc1noc(NS(=O)(=O)c2ccc(NC(=O)Nc3ccc(Cl)c(Cl)c3)cc2)c1C,2,14,35*,-16,-32,-35,2
Cc1cccc(C(=O)NC(NCc2ccco2)C(Cl)(Cl)Cl)c1 (stereo not drawn),1,5,17*,14,-4,3,4
Cc1nc2ccc(C(=O)Nc3cccc([N+](=O)[O-])c3)cc2s1,-1,-4,15*,-5,-7,-8,22*
O=C1NC(=S)S/C1=C\c1coc2ccccc2c1=O,7,7,17*,-10,-9,21,-2
